Measurements from PubChem BioAssay AID2551 (National Center for Advancing Translational Sciences (NCATS), 2010).
In all, about 310,000 compounds went through this assay and about 17,000 (5.5%) were called active. Inconclusive results (about 11%) are left out. The call rests on the fitted dose curve; in most records, active means well fitted inhibition curve with a large enough effect; inconclusive means small, poorly fitted or top-dose-only effect, or effect the other way; inactive means no such curve, though single readings can be large or run the other way. What follows is part of a selection rich in actives, with near analogues and random picks from the rest.

Biological target: Nuclear receptor ROR-gamma (Mus musculus) (UniProt P51450)
Assay: qHTS for inhibitors of ROR gamma transcriptional activity; further: nearly all actives have a fitted effect of over 60% in size
Details: Drosophila S2 Gal4-RORgamma UAS-luciferase reporter, 20 h; series mostly up to 53.6 µM; activity change, negative = inhibition: at the top concentration
Procedure, shortened: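 Drosophila S2 cells stably expressing Gal4-DBD/mouse RORγ fusion under metallothionein promoter plus UAS-luciferase; compound 1 h, then 700 uM CuSO4 induction for 20 h at ambient temperature; inhibition read as reduced luminescence.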
On the % scale 0 is the no-effect control and ±100 the full control effect; potency means the concentration at half of the fitted maximal effect.

Nuclear receptor ROR-gamma (Mus musculus), sequence (P51450 whole entry, looked up): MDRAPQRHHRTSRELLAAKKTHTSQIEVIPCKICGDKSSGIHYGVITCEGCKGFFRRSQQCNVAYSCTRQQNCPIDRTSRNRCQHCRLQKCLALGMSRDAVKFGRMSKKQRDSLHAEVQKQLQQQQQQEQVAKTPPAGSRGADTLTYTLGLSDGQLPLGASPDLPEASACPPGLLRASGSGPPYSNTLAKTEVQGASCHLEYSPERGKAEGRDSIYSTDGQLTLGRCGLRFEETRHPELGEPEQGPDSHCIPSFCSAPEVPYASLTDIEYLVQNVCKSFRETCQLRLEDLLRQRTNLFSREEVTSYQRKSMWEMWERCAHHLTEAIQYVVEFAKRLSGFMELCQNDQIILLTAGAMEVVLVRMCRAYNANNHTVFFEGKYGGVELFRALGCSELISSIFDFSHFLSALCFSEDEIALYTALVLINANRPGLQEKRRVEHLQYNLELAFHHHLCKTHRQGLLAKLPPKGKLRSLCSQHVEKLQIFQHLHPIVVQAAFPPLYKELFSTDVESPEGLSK

Activity change, negative = inhibition, inactive:
CCn1c(Cc2ccccc2)nnc1SCc1nc2ccccc2c(=O)[nH]1 43.4%
O=C(Nc1cccc(NC(=O)c2ccc(Br)cc2)c1)c1ccccc1 -13.1%
Cc1ccc(NC(=O)NC(=O)c2ccccc2)cc1F 8.25% [at 1.91 µM]
CC1(C)Cc2c(cnn2-c2cccc(F)c2)C(NC(=O)c2cc[n+]([O-])cc2)C1 (stereo unspecified) 18.2%
O=C(c1cccc(F)c1)N1CCC(O)(c2cccnc2)CC1 13.9%
Cc1ccc(NC(=O)c2cc(-c3ccccc3O)n[nH]2)cc1C -21.9%
O=C(NCc1ccccn1)c1cc(Br)ccc1Cl -17%
Cc1ccc2c(c1)N(S(=O)(=O)c1cc(-c3cc(C)no3)ccc1C)CCO2 -5.72%
O=C(N/N=C/c1ccc(O)c2ccccc12)c1cccnc1 -14%
COc1ccc(Cl)cc1NS(=O)(=O)c1cccc(C(=O)NCC2CCCO2)c1 (stereo unspecified) -22.2%
CCOC(=O)N1CCN(Cc2nc3cc(NC(=O)CC)ccc3n2CC)CC1 -9.43%
Cc1cccc(C(=O)NCCCN2CCCC2=O)c1 -6.33%
COc1ccc(-c2nc(CS(=O)CC(=O)NCc3ccccc3)c(C)o2)cc1OC (stereo unspecified) 3.74%
O=C(Nc1cccnc1)c1cc(Cl)ccc1Cl -7.73%
COc1ccc(-c2nnc(SCC(=O)NC3CCCCC3)o2)cc1OC -18.5%
CCc1nc2ccccc2n(CCOCCOCCn2c(=O)c(CC)nc3ccccc32)c1=O -24.8%
COc1ccc(S(=O)(=O)N2CCN(C)CC2)c(C)c1 16.1% [at 1.91 µM]
CC1Cc2ccccc2N1C(=O)c1cc2sccc2n1Cc1ccccc1 (stereo unspecified) 27.1%
C/C(=N\NC(=O)c1cccnc1)c1ccc(-c2ccccc2)cc1 -0.938%
COc1ccccc1N1CCN(C(=O)c2cc(=O)c3cc(C)cc(C)c3o2)CC1 -7%
O=C(OCc1ccc([N+](=O)[O-])cc1)C1CC(=O)N(Cc2ccccc2Cl)C1 (stereo unspecified) 4.03%
O=[N+]([O-])c1cc([N+](=O)[O-])c(Oc2cc(F)cc(F)c2F)cc1NN1CCCCC1 -2.04%
Cc1cc(Cl)ccc1OCCCC(=O)Nc1cccc(-n2cnnn2)c1 35%
CCCNC(=O)c1ccc(N2CCC3(CC2)CC(c2ccc(Cl)cc2)=NO3)c([N+](=O)[O-])c1 20.5%
CCOc1cccc(-c2nnc(SCC(=O)NC3CC3)n2C)c1 -31.3%
O=C(CNC(=O)Cc1ccccc1)N=Nc1c(O)[nH]c2ccc(Br)cc12 -24.9%
COc1cc(C(C(=O)NC2CCCC2)N(C(=O)c2ccco2)c2ccccc2C(C)=O)cc(OC)c1OC (stereo unspecified) -0.826%
CCc1cccc(C)c1NC(=S)N(CCCN1CCN(C)CC1)Cc1cccs1 -5.96%
CC1(C)Cc2c(sc3nc4n(c(=N)c23)CCCCC4)CO1 25.8%
Cc1ccc(C)c(N2CCN(S(=O)(=O)c3c(C)[nH]c(C)c3C(=O)N3CCCC3)CC2)c1 1.12%
Cc1cc(Cl)ccc1NC(=S)NCCCN1CCCC1=O -42.8%
Cc1ccc(/C=C2\SC(=S)N(CCC(=O)Nc3ccc(O)cc3)C2=O)cc1 -15.4%
O=C(NNC(=O)c1ccco1)Nc1ccccc1 6.3%
Cc1nc(-c2ccc(F)cc2)c(CC(=O)N2CCN(S(=O)(=O)c3ccc(F)cc3)CC2)s1 33.3%
Cn1c(CNC(=O)C(C)(C)C)nc2ccccc21 20.1% [at 0.365 µM]
O=C(O)c1ccccc1-c1ccccc1C(=O)NCCc1ccccc1 31.7%
CCOc1ccc(N(CC(=O)NCCOc2ccccc2OC)S(=O)(=O)c2ccccc2)cc1 -29.8%
O=C(CN1C(=O)c2ccccc2C1=O)NCc1ccc(C(=O)O)cc1 -11.3%
CCCN1C2CCCC1CC(NC(=O)NC13CC4CC(CC(C4)C1)C3)C2 (stereo unspecified) -25.4%
Cc1cccc(N2CCN(C(C)C(=O)N3CCc4ccccc43)CC2)c1C (stereo unspecified) -0.135%
Cc1cc(NCc2ccco2)n2c(nc3ccccc32)c1C#N 38.8%
C=CCN1C(=NC(=O)COc2ccccc2)SC2CS(=O)(=O)CC21 (stereo unspecified) -31.6%
CCN(CC)C(=O)COc1coc(CN2CCN(Cc3ccccc3)CC2)cc1=O -0.741%
CNC(=S)N1CCN(c2ccccn2)CC1 -8.67%
O=C(CCc1ccccc1F)N1CCN(c2ccccc2)CC1 -19.2%
Cc1ccc2c(c1)N(C(=O)CCC(=O)NCc1cccnc1)CCO2 2.85%
CC(C)CN(Cc1c(O)ccc2c(=O)c(-c3ccccc3)coc12)CC(C)C 27% [at 1.91 µM]
COc1cccc(NC(=O)c2ccccc2SC)c1 36%
CC(=O)c1ccc(N2CCN(C(=O)CCc3ccccc3)CC2)cc1 23.9%
O=C(CN1CCCCCC1)Nc1ccc(Cl)cc1F -20.3%
Cc1cccc(N2CCN(S(=O)(=O)c3ccc(-c4cc(C)no4)s3)CC2C)c1 (stereo unspecified) 2.22%
Fc1cc(F)c2nc(N3CCOCC3)sc2c1 30.4%
COc1ccccc1N1CC(C(=O)Nc2nnc(SCC(=O)NCC3CCCO3)s2)CC1=O (stereo unspecified) 2.4%
CCCCn1c(N)c(N(CCOC)C(=O)c2oc3ccc(OC)cc3c2C)c(=O)[nH]c1=O -16.9%
COc1ccc(C(=O)NC2CC(C)(C)Cc3c2cnn3-c2ccccc2C)o1 (stereo unspecified) 0.707%
COC(=O)c1oc2ccc(Br)cc2c1NC(C)=O -12.5%
O=C(NCCCN1CCOCC1)c1cc(-c2ccccc2F)no1 16.6%
O=C(COC(=O)/C=C/c1cccs1)NC1CCCCC1 21.6%
CCn1c(C)c(C)c2cc(C(=O)N3CCN(c4cccc(C)c4C)CC3)ccc21 2.35%
Cc1noc(C)c1C(=O)NCCc1ccc(S(N)(=O)=O)cc1 6.01%
COc1cc(OC)c(NS(=O)(=O)c2cn(C)cn2)cc1Cl -31.2%
CCN(CC)CCn1c(=S)[nH]c2ncccc2c1=O 15.3%
O=S(=O)(NC1CC2CCC1C2)c1ccc(Cl)cc1 (stereo unspecified) 44% [at 1.91 µM]
COc1ccc(-n2c(C)csc2=S)cc1 13.1%
COc1ccc(S(=O)(=O)NCCOc2ccccc2)cc1F 29.1%
CCCCc1ccc(NC(=O)NCc2cccnc2)cc1 26.2%
CCOC(=O)N1CCN(C(=O)C(=O)Nc2sc3c(c2C#N)CC(C)(C)OC3)CC1 9.29%
O=C(COc1ccc(Cl)cc1)NCCS(=O)(=O)N1CCN(c2ccc(F)cc2)CC1 23.4%
CCOC(=O)c1ccc(NC(=S)N2CCN(c3ccccn3)CC2)cc1 4.59%
CCOc1ccccc1NC(=O)CCc1nnc2ccc(NCc3ccco3)nn12 0.872%
CC(=O)c1cccc(NC(=O)C2COc3ccccc3O2)c1 (stereo unspecified) -30.8% [at 1.91 µM]
COc1cc(/C=N/Nc2nc3ccccc3s2)ccc1O -23%
CC(c1ccccn1)N(CCN(C)C)C(=S)Nc1ccccc1F (stereo unspecified) -43.2%
COc1ccc(S(=O)(=O)N(CC(=O)N/N=C/c2ccc(C(=O)O)cc2)Cc2ccccc2)cc1OC -0.595%
COc1ccc(C(=O)Nc2cccnc2)cc1C(=O)Nc1cccnc1 18.5%
O=C(CN(Cc1ccccc1)C(=O)CCC(=O)Nc1ccccn1)NCCc1ccccc1 24.4%
C=CCOc1ccc(/C=C2/C(=O)ON=C2C)cc1OCC 17%
CCCc1[nH]nc2c1C(c1c(C)nn(-c3ccccc3)c1Cl)C(C#N)=C(N)O2 (stereo unspecified) 33.4%
COc1ccc(C2=NS(=O)(=O)N(C)C(C(=O)N(C)Cc3ccccc3)=C2)cc1 10.9%
CC1=C(C(N)=O)C(c2ccc(Br)cc2)n2ncnc2N1 (stereo unspecified) -6.5%
Cc1cc(=O)oc2cc(OCC(=O)N3CCN(c4ccc(F)cc4)CC3)c(Cl)cc12 -6.12%
Cc1cc(C)c(OCC(=O)N/N=C/c2ccco2)c(C)c1 -10.1%
COc1ccc(C2c3[nH]c4ccccc4c3C[C@H]3C(=O)N(CC(C)C)CC(=O)N23)c(OC)c1 (stereo partly specified) 19.1%

Potency, active:
O=C(N/N=C/C=C/c1ccccc1)C1CC1(c1ccccc1)c1ccccc1 (stereo unspecified) 8.91 µM
FC(F)(F)c1nc2ccccc2nc1N/N=C/c1ccc(Cl)cc1 5.62 µM
COc1ccc(C(=O)NNC(=S)NC(=O)c2ccccc2)cc1 4.47 µM
Cc1cc(C)c(C2C3=C(Nc4c2c(C)nn4-c2ccccn2)c2ccccc2C3=O)c(C)c1 (stereo unspecified) 2.51 µM
COc1ccc2nc(Nc3nc4ccc(NC(C)=O)cc4s3)sc2c1 2.82 µM
S=C(NC1CCCCC1)NN1CCOCC1 8.91 µM
C=CCn1c(-c2sc(-c3ccccc3)nc2C)n[nH]c1=S 2.51 µM
CC(C)c1cc(C(=O)N/N=C/c2ccoc2)c(O)c(C(C)C)c1 5.62 µM
CSC(=S)N/N=C/c1c[nH]c2ccccc12 0.398 µM
CCN(CC)c1ccc(/C=N/Nc2nc(C)cc(C)n2)c(O)c1 1.78 µM
CCOC(=O)c1c(C)[nH]c2c1-c1ccccc1C(=O)C2=O 3.55 µM
CC1CC2=C(CC1/C=N/NC(N)=S)C(C)(C)CCC2 (stereo unspecified) 1.41 µM
CCNC(=O)CCc1nc(-c2ccc(C(C)(C)C)cc2)no1 0.0447 µM
CC(C)(C)Nc1nc(-c2ccccn2)nc2ccccc12 1.41 µM
CN(C)c1ccc(/C=C/C(=O)c2ccc(O)cc2)cc1[N+](=O)[O-] 1.41 µM
O=C(Cc1ccccc1)NC(=S)Nc1ccc(N2CCCCC2)cc1 2.24 µM
CCN(CC)c1ccc(/C=N/NC(=O)c2cnccn2)c(O)c1 1.58 µM
Nc1[nH]c(=S)nc2nc(-c3ccccc3)c(-c3ccccc3)nc12 3.98 µM
Clc1ccc2nc(CSc3ccccc3)cn2c1 14.1 µM
CCCCn1c(=S)[nH]c2cc(S(=O)(=O)N3CCCCC3)ccc21 11.2 µM
Nc1nonc1-n1nnc(C(=O)N/N=C/c2cc(Br)ccc2O)c1CSC1=NCCS1 3.16 µM
Cc1ccc(NC(=S)N2CCN(c3ncccn3)CC2)cc1C 12.6 µM
O=C(/C=C/c1ccc([N+](=O)[O-])o1)NNC(=O)c1ccc(F)cc1 2.82 µM
